# Bioassay records from PubChem BioAssay.
# Rows were chosen to be rich in hits. Some 4% of all compounds tested hit in one or more screens of this group.
# LMP1 NFkB inh – Epstein-Barr LMP1 NF-kappaB reporter inhibition; inhibition, % at 12.5 µM; LMP1-induced NF-kappaB luciferase reporter cells, luminescence; 350,000 compounds, 0.69% hits; AID 504558; in the data active means inhibition above about 41%; inconclusive means no clear call, values can overlap the other calls;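 further: 0% = neutral control wells and 100% = reference inhibitor control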
# C2C12 statin – suppressors of simvastatin-induced myotoxicity in C2C12 myotubes. 330,000 compounds, 0.78% hits. rescue of ATP level, % at 7.49 µM. ATP luminescence, 48 h; scaled: DMSO 0, geranylgeraniol control 100. AID 602340;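 active means mean ATP rescue above about 67%, or every replicate alone reaching that limit, limit read from the data, passing the limit was not always enough; inconclusive means no clear call, values can overlap the other calls; inactive means mean under the limit and some replicate under it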;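 further: myotubes were challenged with 10 µM simvastatin during compound exposure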
# Wnt bcat act – activators of Wnt/beta-catenin signaling; Wnt/beta-catenin reporter cell assay, activator, plate reader; activation, % at 9.35 µM; 300,000 compounds, 1.2% hits; AID 743398; in the data active means activation above about 30%, passing the limit was not always enough; inconclusive means no clear call, values can overlap the other calls;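 further: 0% = neutral control wells and 100% = positive control wells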
# TRPM1 prom inh – MITF TRPM1 promoter inhibition in SK-MEL-5 cells | AID 488899 | SK-MEL-5 TRPM1 promoter luciferase, 24 h | 330,000 compounds, 0.83% hits | inhibition, % at 12.5 µM;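 active means mean inhibition across replicates of 60% or more, whatever share of single replicates reaches that level; inconclusive means some that reach 60%, reason not given; inactive means mean inhibition across replicates below 60%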
# esBAF inh – SWI/SNF esBAF complex inhibition; 350,000 compounds, 2% hits; reporter increase, % at 12.5 µM; mouse ES cells, Bmi1-luciferase knock-in reporter, 24 h; 100% = twice the neutral-well signal; AID 602393; in the data active means activation above about 40%; inconclusive means no clear call, values can overlap the other calls;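 further: 0% = median of the plate's neutral control wells and 100% = double that signal; a rise in the Bmi1 reporter signal indicates esBAF inhibition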
# MITF act – increases MITF-driven TRPM1 promoter luciferase signal; activation, % at 12.5 µM; 300,000 compounds, 0.75% hits; SK-MEL-5 TRPM1-promoter luciferase, 24 h; % of positive control, neutral wells = 0;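 active means mean activation of at least 80% with every replicate also reaching 80%; inconclusive means mean reaches 80% but some replicate falls short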;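 further: 0% = neutral control wells and 100% = parthenolide positive control wells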
# esBAF Ring1 qPCR – esBAF inhibition confirmed by Ring1 de-repression; shares compounds with esBAF inh; mouse ESC E14, Ring1 mRNA RT-qPCR fold change; fold change at 33 µM; 550 tested, under 10 active; AID 743176;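 active means Ring1 gene expression raised more than 2-fold over untreated cells in both replicates at either tested dose; inconclusive means only one replicate above 2-fold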;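 further: Ring1 transcript normalised to actin housekeeping signal by TaqMan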
# esBAF Fgf4 qPCR – represses Fgf4 in mouse ESCs, confirming esBAF inhibition; shares compounds with esBAF inh; mouse ESC E14, Fgf4 mRNA qPCR fold change; stronger effect = lower value; Fgf4 expression fold change at 33 µM; 550 compounds, 4% hits;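 active means Fgf4 expression under 0.8 fold of control in both repeat measurements at one or both tested doses; inconclusive means under 0.8 fold in just a single repeat measurement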;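 further: Fgf4 transcript normalised to actin in duplex TaqMan qPCR; cells exposed to compound for 24 h before lysis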
# Bmi1 derepress – de-represses Bmi1 in mouse ESCs, confirming esBAF inhibition. shares compounds with esBAF inh. mouse ESE14 ES cells, Bmi1 mRNA qPCR fold; stronger effect = higher value. fold change at 33 µM. 550 tested, under 10 active. AID 743180;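 active means Bmi1 expression fold change above 6 at either tested concentration, seen in replicate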
# A549 cytotox – cytotoxicity in A549 cells; shares compounds with esBAF inh; plate reader; cell viability change % (negative = cytotoxic), % at 25 µM, hits read low; 550 tested, under 10 active; call rule not given here
# HepG2 cytotox SP – cytotoxicity in HepG2 cells; AID 743189; 550 compounds, 4% hits; plate reader; stronger effect = lower value; shares compounds with esBAF inh; activity change, negative = inhibition, % at 25 µM; in the data active means activity change below about -50%
# HEK293 cytotox SP – kills or reduces viability of HEK293 cells | shares compounds with esBAF inh | HEK293 cytotoxicity, plate reader | activity change, negative = inhibition, % at 25 µM, hits read low | 550 compounds, 3% hits | AID 743190; in the data active means activity change below about -38%, passing the limit was not always enough
# Active calls of the source: *; ? = inconclusive; / = no result given.
SMILES,LMP1 NFkB inh,C2C12 statin,Wnt bcat act,TRPM1 prom inh,esBAF inh,MITF act,esBAF Ring1 qPCR,esBAF Fgf4 qPCR,Bmi1 derepress,A549 cytotox,HepG2 cytotox SP,HEK293 cytotox SP
CN(C)c1ccc(C=NN2CCCCCC2)cc1,-19,-3,-3,-59,75*,56,1.2,0.87,1.3,-6,-5,-4
C(CNC1C2CC3CC(C2)CC1C3)CN1CCOCC1 (stereo unspecified),-4,-2,0,-14,-1,14,/,/,/,/,/,/
c1ccc2c(c1)Nc1cc3ccccc3cc1O2,-3,14,7,-36,84*,44,1.3,0.9,1.5,-2,-1,-9
O=C(N/N=C/c1ccccn1)c1ccc(N/N=C/c2ccccn2)cc1,4,/,2,-3,/,2,/,/,/,/,/,/
O=C(CCc1ccncc1)N1CCCC(Nc2ccc(F)c(F)c2)C1 (stereo unspecified),-1,-6,-4,1,-10,-1,/,/,/,/,/,/
CC(=O)Nc1cccc(C(=O)Nc2cccc3ncccc23)c1,0,-3,1,8,8,-6,/,/,/,/,/,/
O=C1CCCc2c1sc1nc3n(c(=O)c21)CCCCC3,-35,9,17,-29,68*,33,0.98,0.91,1.3,-7,-62*,-14
COc1ccccc1C(=O)NCCC(=O)NC1CCC(C)CC1 (stereo unspecified),-10,-1,-5,-77,73*,?,1.5,1.1,1.3,-9,-26,-9
CNC[C@H]1OCCCC[C@H](C)Oc2ccc(NS(=O)(=O)c3cn(C)cn3)cc2C(=O)N([C@@H](C)CO)C[C@@H]1C,/,-105,/,/,-8,/,/,/,/,/,/,/
Cc1nc2c(sc3nc4c(cc32)COC(C)(C)C4)c(=O)n1Cc1ccccc1,-12,23,/,-60,64*,60,1.2,0.81,1.1,2,-29,-16
COc1ccc(C(C(=O)NC2CCCCC2)N(C(=O)c2ccccn2)c2cccnc2)cc1 (stereo unspecified),-2,/,-1,14,/,-11,/,/,/,/,/,/
O=C(c1ccc(Cl)cc1)c1cnc(-c2ccc(Cl)cc2)s1,-39,2,/,-71,63*,73,1.2,1.1,1.2,-9,-47,0
O=C1C(=C2CCc3ccccc32)Cc2ccccc21,/,11,5,/,71*,/,1.2,1.1,1.5,-3,22,-3
